Test results as given in PubChem BioAssay (NCATS).
Results filed as inconclusive are left out. The source made the active and inactive calls. The call rests on the fitted dose curve; in most records, active means well fitted inhibition curve with a large enough effect; inconclusive means small, poorly fitted or top-dose-only effect; inactive means flat fitted curve, though single readings scatter.

Legend:
Assay in all cases: qHTS profiling for inhibitors of Plasmodium falciparum proliferation (AID 504749); further: nearly all actives have a fitted effect of over 60% in size
CP260 = conditions: P. falciparum in erythrocytes, SYBR Green DNA, 72 h; series mostly up to 28.7 µM
Outline: (§1)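 P. falciparum-infected erythrocytes (0.3% parasitemia, 2.5% hematocrit final) were exposed to compounds for 72 h at 37 C in 5% CO2, then lysed with SYBR Green buffer overnight at room temperature; parasite DNA fluorescence was normalized to artemisinin and DMSO controls.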

CP262 = conditions: P. falciparum in erythrocytes, SYBR Green DNA, 72 h; series mostly up to 28.7 µM
Outline: as §1

CP265 = conditions: P. falciparum in erythrocytes, SYBR Green DNA, 72 h; series mostly up to 12.8 µM
Outline: as §1

CP266 = conditions: P. falciparum in erythrocytes, SYBR Green DNA, 72 h; series mostly up to 12.8 µM
Outline: as §1

CP268 = conditions: P. falciparum in erythrocytes, SYBR Green DNA, 72 h; series mostly up to 28.7 µM
Outline: as §1

CP269 = conditions: P. falciparum in erythrocytes, SYBR Green DNA, 72 h; series mostly up to 28.7 µM
Outline: as §1

CP286 = conditions: P. falciparum in erythrocytes, SYBR Green DNA, 72 h; series mostly up to 28.7 µM
Outline: as §1

CP291 = conditions: P. falciparum in erythrocytes, SYBR Green DNA, 72 h; series mostly up to 28.7 µM
Outline: as §1

CP297 = conditions: P. falciparum in erythrocytes, SYBR Green DNA, 72 h; series mostly up to 28.7 µM
Outline: as §1

CP305 = conditions: P. falciparum in erythrocytes, SYBR Green DNA, 72 h; series mostly up to 28.7 µM
Outline: as §1

CP315 = conditions: P. falciparum in erythrocytes, SYBR Green DNA, 72 h; series mostly up to 28.7 µM
Outline: as §1

CP325 = conditions: P. falciparum in erythrocytes, SYBR Green DNA, 72 h; series mostly up to 28.7 µM
Outline: as §1

CP329 = conditions: P. falciparum in erythrocytes, SYBR Green DNA, 72 h; series mostly up to 28.7 µM
Outline: as §1

CP335 = conditions: P. falciparum in erythrocytes, SYBR Green DNA, 72 h; series mostly up to 12.8 µM
Outline: as §1

DFO2036 = conditions: P. falciparum in erythrocytes, SYBR Green DNA, 72 h; series mostly up to 28.7 µM
Outline: as §1

DIV14 = conditions: P. falciparum in erythrocytes, SYBR Green DNA, 72 h; series mostly up to 28.7 µM
Outline: as §1

DIV17 = conditions: P. falciparum in erythrocytes, SYBR Green DNA, 72 h; series mostly up to 28.7 µM
Outline: as §1

DIV30 = conditions: P. falciparum in erythrocytes, SYBR Green DNA, 72 h; series mostly up to 28.7 µM
Outline: as §1

Dd2 = conditions: P. falciparum in erythrocytes, SYBR Green DNA, 72 h; series mostly up to 28.7 µM
Outline: as §1

ECU = conditions: P. falciparum in erythrocytes, SYBR Green DNA, 72 h; series mostly up to 28.7 µM
Outline: as §1

FAB9 = conditions: P. falciparum in erythrocytes, SYBR Green DNA, 72 h; series mostly up to 28.7 µM
Outline: as §1

GB4 = conditions: P. falciparum in erythrocytes, SYBR Green DNA, 72 h; series mostly up to 28.7 µM
Outline: as §1

HB3 = conditions: P. falciparum in erythrocytes, SYBR Green DNA, 72 h; series mostly up to 28.7 µM
Outline: as §1

ICS = conditions: P. falciparum in erythrocytes, SYBR Green DNA, 72 h; series mostly up to 28.7 µM
Outline: as §1

JCK = conditions: P. falciparum in erythrocytes, SYBR Green DNA, 72 h; series mostly up to 28.7 µM
Outline: as §1

N140 = conditions: P. falciparum in erythrocytes, SYBR Green DNA, 72 h; series mostly up to 28.7 µM
Outline: as §1

P93_24 = conditions: P. falciparum in erythrocytes, SYBR Green DNA, 72 h; series mostly up to 28.7 µM
Outline: as §1

P94_40 = conditions: P. falciparum in erythrocytes, SYBR Green DNA, 72 h; series mostly up to 28.7 µM
Outline: as §1

PAD = conditions: P. falciparum in erythrocytes, SYBR Green DNA, 72 h; series mostly up to 28.7 µM
Outline: as §1

PC15 = conditions: P. falciparum in erythrocytes, SYBR Green DNA, 72 h; series mostly up to 28.7 µM
Outline: as §1

PC26 = conditions: P. falciparum in erythrocytes, SYBR Green DNA, 72 h; series mostly up to 28.7 µM
Outline: as §1

PC49 = conditions: P. falciparum in erythrocytes, SYBR Green DNA, 72 h; series mostly up to 28.7 µM
Outline: as §1

SC27B = conditions: P. falciparum in erythrocytes, SYBR Green DNA, 72 h; series mostly up to 28.7 µM
Outline: as §1

TAB113 = conditions: P. falciparum in erythrocytes, SYBR Green DNA, 72 h; series mostly up to 28.7 µM
Outline: as §1

TAB165 = conditions: P. falciparum in erythrocytes, SYBR Green DNA, 72 h; series mostly up to 28.7 µM
Outline: as §1

W2 = conditions: P. falciparum in erythrocytes, SYBR Green DNA, 72 h; series mostly up to 12.8 µM
Outline: as §1

Measured: Potency

CNC(C)[C@@H](O)c1ccc(O)cc1 (stereo partly specified)
inactive: all assays above
